From PubChem BioAssay AID1159580 (chemical genetic matrix, 2015)
In all, about 5,500 compounds went through this assay and about 2,000 (36%) were called active. About 18% were inconclusive and are not listed. Rule as the data show it: active = normalized growth mostly below about 0.91 (no sharp cut-off); inconclusive = no clear call, values can overlap the other calls; inactive = mostly above about 0.92. The list shows a part of the results.

Assay: chemical genetic growth profiling, strain panel (AID 1159580);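 also: tested at 20 µM; growth read once vehicle control cultures reached saturation at 30 °C; 1 = growth at the plate median or of vehicle wells; lower values mean less growth of the strain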
Conditions: growth OD
[1] = S. cerevisiae deletion strains, locus YDL101C, strain DUN1, active compounds read low
[2] = S. cerevisiae deletion strains, locus YHR030C, strain SLT2, active compounds read low
[3] = S. cerevisiae deletion strains, locus YAL013W, strain DEP1, active compounds read low
[4] = S. cerevisiae deletion strains, locus YBR229C, strain ROT2, active compounds read low
[5] = S. cerevisiae deletion strains, locus YCL061C, strain MRC1, active compounds read low
[6] = S. cerevisiae deletion strains, locus YDR150W, strain NUM1, active compounds read low
[7] = S. cerevisiae deletion strains, locus YEL061C, strain CIN8, active compounds read low
[8] = S. cerevisiae deletion strains, locus YGR078C, strain PAC10, active compounds read low
[9] = S. cerevisiae deletion strains, locus YGR229C, strain SMI1, active compounds read low
[10] = S. cerevisiae deletion strains, locus YHR087W, strain rtc3, active compounds read low
[11] = S. cerevisiae deletion strains, locus YJL187C, strain SWE1, active compounds read low
[12] = S. cerevisiae deletion strains, locus YJR043C, strain POL32, active compounds read low
[13] = S. cerevisiae deletion strains, locus YJR075W, strain HOC1, active compounds read low
[14] = S. cerevisiae deletion strains, locus YLR039C, strain RIC1, active compounds read low
[15] = S. cerevisiae deletion strains, locus YLR058C, strain SHM2 (second series), active compounds read low
[16] = S. cerevisiae deletion strains, locus YLR085C, strain ARP6, active compounds read low
[17] = S. cerevisiae deletion strains, locus YLR262C, strain YPT6, active compounds read low
[18] = S. cerevisiae deletion strains, locus YML094W, strain GIM5, active compounds read low
[19] = S. cerevisiae deletion strains, locus YMR219W, strain ESC1, active compounds read low
[20] = S. cerevisiae deletion strains, locus YMR263W, strain SAP30, active compounds read low
[21] = S. cerevisiae deletion strains, locus YNL153C, strain GIM3, active compounds read low
[22] = S. cerevisiae deletion strains, locus YNL298W, strain CLA4 (second series), active compounds read low
[23] = S. cerevisiae deletion strains, locus YNL322C, strain KRE1, active compounds read low
[24] = S. cerevisiae deletion strains, locus YNR030W, strain Alg12, active compounds read low
[25] = S. cerevisiae deletion strains, locus YPL055C, strain LGE1, active compounds read low
[26] = S. cerevisiae deletion strains, locus YPL241C, strain CIN2, active compounds read low
[27] = S. cerevisiae deletion strains, locus YPR135W, strain CTF4, active compounds read low
[28] = S. cerevisiae strains, strain wild type, active compounds read low

Measured: normalized growth

O=S(=O)(NCc1ccc(C(F)(F)F)cc1)c1cccc(C(F)(F)F)c1
inactive: S. cerevisiae deletion strains, locus YAR019C, strain CDC15, active compounds read low 0.985 | S. cerevisiae deletion strains, locus YBL105C, strain PKC1, active compounds read low 0.986 | S. cerevisiae deletion strains, locus YBR135W, strain CKS1, active compounds read low 0.982 | S. cerevisiae deletion strains, locus YBR136W, strain MEC1, active compounds read low 0.985 | S. cerevisiae deletion strains, locus YBR160W, strain CDC28, active compounds read low 0.988 | S. cerevisiae deletion strains, locus YDL017W, strain CDC7, active compounds read low 0.989 | S. cerevisiae deletion strains, locus YDL028C, strain MPS1, active compounds read low 0.98 | [1] 0.987 | S. cerevisiae deletion strains, locus YDL108W, strain KIN28, active compounds read low 0.983 | S. cerevisiae deletion strains, locus YDL132W, strain cdc53, active compounds read low 0.973 | S. cerevisiae deletion strains, locus YDL214C, strain PRR2, active compounds read low 0.945 | S. cerevisiae deletion strains, locus YDR052C, strain DBF4, active compounds read low 0.987 | S. cerevisiae deletion strains, locus YDR054C, strain cdc34, active compounds read low 0.985 | S. cerevisiae deletion strains, locus YDR226W, strain ADK1, active compounds read low 0.99 | S. cerevisiae deletion strains, locus YDR477W, strain SNF1, active compounds read low 0.956 | S. cerevisiae deletion strains, locus YER123W, strain YCK3, active compounds read low 0.908 | S. cerevisiae deletion strains, locus YER133W, strain GLC7, active compounds read low 0.948 | S. cerevisiae deletion strains, locus YFL009W, strain cdc4, active compounds read low 0.974 | S. cerevisiae deletion strains, locus YFL029C, strain CAK1, active compounds read low 0.977 | S. cerevisiae deletion strains, locus YFR003C, strain YPI1, active compounds read low 0.983 | S. cerevisiae deletion strains, locus YFR019W, strain FAB1, active compounds read low 0.981 | S. cerevisiae deletion strains, locus YFR028C, strain CDC14, active compounds read low 0.983 | S. cerevisiae deletion strains, locus YGR040W, strain KSS1, active compounds read low 0.958 | S. cerevisiae deletion strains, locus YGR052W, strain FMP48, active compounds read low 0.97 | S. cerevisiae deletion strains, locus YGR092W, strain DBF2, active compounds read low 0.942 | [2] 0.883 | S. cerevisiae deletion strains, locus YHR079C, strain IRE1, active compounds read low 0.886 | S. cerevisiae deletion strains, locus YHR082C, strain KSP1, active compounds read low 1.04 | S. cerevisiae deletion strains, locus YHR205W, strain SCH9, active compounds read low 0.943 | S. cerevisiae deletion strains, locus YIL147C, strain SLN1, active compounds read low 0.984 | S. cerevisiae deletion strains, locus YJL095W, strain BCK1, active compounds read low 0.869 | S. cerevisiae deletion strains, locus YJL128C, strain PBS2, active compounds read low 0.917 | S. cerevisiae deletion strains, locus YJL157C, strain FAR1, active compounds read low 0.954 | S. cerevisiae deletion strains, locus YJR016C, strain ILV3, active compounds read low 0.984 | S. cerevisiae deletion strains, locus YJR066W, strain TOR1 (second series), active compounds read low 0.922 | S. cerevisiae deletion strains, locus YJR066W, strain TOR1, active compounds read low 1.02 | S. cerevisiae deletion strains, locus YKL048C, strain ELM1, active compounds read low 0.976 | S. cerevisiae deletion strains, locus YKL067W, strain YNK1, active compounds read low 0.96 | S. cerevisiae deletion strains, locus YKL101W, strain HSL1, active compounds read low 0.936 | S. cerevisiae deletion strains, locus YKL193C, strain SDS22, active compounds read low 0.983 | S. cerevisiae deletion strains, locus YKL203C, strain TOR2, active compounds read low 1.01 | S. cerevisiae deletion strains, locus YLR133W, strain CKI1, active compounds read low 0.976 | S. cerevisiae deletion strains, locus YLR403W, strain SFP1, active compounds read low 0.971 | S. cerevisiae deletion strains, locus YML070W, strain DAK1, active compounds read low 0.921 | S. cerevisiae deletion strains, locus YMR001C, strain CDC5, active compounds read low 0.987 | S. cerevisiae deletion strains, locus YMR205C, strain PFK2 (second series), active compounds read low 0.948 | S. cerevisiae deletion strains, locus YMR277W, strain FCP1, active compounds read low 0.984 | S. cerevisiae deletion strains, locus YNL006W, strain LST8, active compounds read low 0.98 | S. cerevisiae deletion strains, locus YNL020C, strain ARK1, active compounds read low 0.964 | S. cerevisiae deletion strains, locus YNL161W, strain CBK1, active compounds read low 0.985 | S. cerevisiae deletion strains, locus YNL183C, strain NPR1, active compounds read low 1.04 | S. cerevisiae deletion strains, locus YNL207W, strain RIO2, active compounds read low 0.987 | S. cerevisiae deletion strains, locus YNL222W, strain SSU72, active compounds read low 0.983 | S. cerevisiae deletion strains, locus YNL307C, strain MCK1 (second series), active compounds read low 0.954 | S. cerevisiae deletion strains, locus YOL078W, strain AVO1, active compounds read low 0.987 | S. cerevisiae deletion strains, locus YOL136C, strain PFK27, active compounds read low 0.916 | S. cerevisiae deletion strains, locus YOR061W, strain CKA2, active compounds read low 0.987 | S. cerevisiae deletion strains, locus YOR119C, strain RIO1, active compounds read low 1.02 | S. cerevisiae deletion strains, locus YOR231W, strain MKK1, active compounds read low 0.952 | S. cerevisiae deletion strains, locus YOR329C, strain SCD5, active compounds read low 0.987 | S. cerevisiae deletion strains, locus YPL031C, strain PHO85, active compounds read low 0.95 | S. cerevisiae deletion strains, locus YPL153C, strain RAD53, active compounds read low 0.937 | S. cerevisiae deletion strains, locus YPL204W, strain HRR25, active compounds read low 0.918 | S. cerevisiae deletion strains, locus YPL209C, strain IPL1, active compounds read low 0.986 | S. cerevisiae deletion strains, locus YPL256C, strain CLN2, active compounds read low 0.885 | S. cerevisiae deletion strains, locus YPR025C, strain CCL1, active compounds read low 0.981 | S. cerevisiae deletion strains, locus YPR106W, strain ISR1, active compounds read low 0.979 | S. cerevisiae deletion strains, locus YPR111W, strain DBF20, active compounds read low 0.97 | S. cerevisiae deletion strains, strain NNK1, active compounds read low 0.984 | S. cerevisiae deletion strains, strain TSCII, active compounds read low 0.995
active: S. cerevisiae deletion strains, locus YLR113W, strain HOG1, active compounds read low 0.802

O=S(=O)(NCc1ccc(F)cc1F)c1cccc(C(F)(F)F)c1
active: S. cerevisiae deletion strains, locus YDL134C, strain PPH21, active compounds read low 0.894
inactive: [3] 0.969 | [4] 0.98 | [5] 0.972 | [1] 0.985 | [6] 0.911 | [7] 0.988 | [8] 0.976 | [9] 0.98 | [2] 0.946 | [10] 0.978 | [11] 0.972 | [12] 0.984 | [13] 0.947 | S. cerevisiae deletion strains, locus YKL190W, strain CNB1, active compounds read low 0.977 | [14] 0.884 | [15] 0.979 | [16] 0.954 | [17] 0.844 | [18] 0.962 | [19] 0.979 | [20] 0.979 | S. cerevisiae deletion strains, locus YMR307W, strain GAS1, active compounds read low 0.899 | [21] 1.01 | [22] 0.968 | [23] 0.973 | [24] 0.986 | [25] 0.873 | [26] 0.982 | [27] 0.913 | [28] 0.98

O=S(=O)(c1ccc(Cl)cc1)c1cc(C(F)(F)F)cc(C(F)(F)F)c1
inactive: [3] 0.978 | [4] 0.983 | [5] 1 | [1] 1.01 | [6] 1.01 | [7] 0.963 | [8] 0.988 | [9] 0.98 | [2] 0.988 | [10] 0.986 | [11] 0.984 | [12] 0.989 | [13] 0.957 | [14] 0.954 | [15] 0.987 | [16] 0.935 | [17] 0.964 | [18] 0.978 | [19] 0.974 | [20] 1 | S. cerevisiae deletion strains, locus YNL128W, strain TEP1, active compounds read low 0.972 | [21] 1.01 | [22] 1.03 | [23] 0.952 | [24] 0.955 | S. cerevisiae deletion strains, locus YOL006C, strain TOP1, active compounds read low 0.97 | [25] 1.03 | [26] 0.992 | [27] 1.08 | [28] 0.976
